Experimental data from the supplement of paper PMC6555819.

Assays:
Experiment in all cases: PBM binding z-score (relative to random genomic background probes); higher = stronger binding; sequences stand for … in GC…GCGATTGACAGCGTAGAATGAAGG
[1] = tested on: PPARg:RXRa DBDmut IVT, anti-RXR (DBD mutation: RXRa K156A/R161A, NR concentration 270 nM, RXRa partner concentration 90 nM)
Outline: (§1)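 Binding z-scores were set against random background probes. The data came from custom Agilent 4×180K protein-binding microarrays carrying double-stranded probes with 34-nt variable regions, incubated 1 h with ligand-free nuclear receptor dimers. Partner-specific antibodies detected binding, and scanned fluorescence was regression-normalized.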

[2] = tested on: PPARg:RXRa IVT, anti-PPARg (NR concentration 270 nM, RXRa partner concentration 90 nM)
Outline: as §1

[3] = tested on: PPARg DBDmut:RXRa IVT, anti-PPARg (DBD mutation: PPARg1 K132A/R137A, NR concentration 270 nM, RXRa partner concentration 90 nM)
Outline: as §1

[4] = tested on: PPARg DBDmut IVT, anti-PPARg (DBD mutation: PPARg1 K132A/R137A, NR concentration 270 nM)
Outline: as §1

[5] = tested on: PPARg homodimer (NR concentration 180 nM)
Outline: as §1

[6] = tested on: PXR:RXRa (NR concentration 270 nM, RXRa partner concentration 90 nM)
Outline: as §1

[7] = tested on: PXR homodimer (NR concentration 270 nM)
Outline: as §1

[8] = tested on: RARa:RXR (NR concentration 270 nM, RXRa partner concentration 90 nM)
Outline: as §1

[9] = tested on: RARa homodimer (NR concentration 270 nM)
Outline: as §1

[10] = tested on: RARb:RXRa (NR concentration 270 nM, RXRa partner concentration 90 nM)
Outline: as §1

[11] = tested on: RARb homodimer (NR concentration 270 nM)
Outline: as §1

[12] = tested on: RARg:RXRa (NR concentration 270 nM, RXRa partner concentration 90 nM)
Outline: as §1

[13] = tested on: RARg homodimer (NR concentration 270 nM)
Outline: as §1

[14] = tested on: RXRa DBDmut IVT, anti-RXR (DBD mutation: RXRa K156A/R161A, NR concentration 90 nM)
Outline: as §1

[15] = tested on: RXRa homodimer (NR concentration 180 nM)
Outline: as §1

[16] = tested on: THRa:RXRa (NR concentration 90 nM, RXRa partner concentration 90 nM)
Outline: as §1

[17] = tested on: THRa homodimer (NR concentration 90 nM)
Outline: as §1

[18] = tested on: VDR homodimer (NR concentration 270 nM)
Outline: as §1

| Sequence | PBM binding z-score [1] | PBM binding z-score [2] | PBM binding z-score [3] | PBM binding z-score [4] | PBM binding z-score [5] | PBM binding z-score [6] | PBM binding z-score [7] | PBM binding z-score [8] | PBM binding z-score [9] | PBM binding z-score [10] | PBM binding z-score [11] | PBM binding z-score [12] | PBM binding z-score [13] | PBM binding z-score [14] | PBM binding z-score [15] | PBM binding z-score [16] | PBM binding z-score [17] | PBM binding z-score [18] |
| --- | --- | --- | --- | --- | --- | --- | --- | --- | --- | --- | --- | --- | --- | --- | --- | --- | --- | --- |
| CCTTCTGGGCCAAAAAGGTCATTGATGCCGATAA | 3.91 | 3.68 | -0.102 | -0.685 | 3.67 | 4.74 | 4.12 | 5.1 | 1.14 | 3.83 | 4.2 | 4.63 | 4.26 | 1.29 | 4.8 | 2.87 | 0.411 | 2.86 |
| AGAATAAGGTTAAGATCAGGGAAACAGAATACAT | 1.89 | 1.76 | 1.42 | 1.21 | 1.6 | 1.18 | 0.822 | 1.93 | 1.11 | 2.46 | 1.25 | 2.16 | 1.8 | 0.838 | 2.38 | 2.66 | 1.26 | 0.515 |
| ACAGACCGGTGATGAAGGTAACTCAGGCTATCAT | -0.264 | -0.316 | 0.0593 | 0.0893 | -0.0191 | -0.348 | -0.142 | -0.0159 | 0.27 | -0.139 | -0.0627 | -0.0765 | 0.11 | -0.318 | -0.04 | 0.648 | -0.0295 | -0.605 |
| ATCTCTACGTAACAAGTTCAGTGAAAGAGAGGAC | -0.487 | 0.36 | 1.13 | 1.51 | 0.708 | 1.56 | 2.01 | 0.741 | 0.878 | 1.46 | 1.68 | 0.999 | 1.24 | 0.873 | 0.659 | 1.07 | 0.629 | 2.6 |
| CCTACTGGGCCCAAGGTCATTGATTCCAATGCTC | -0.0484 | 3.05 | -0.816 | -1.27 | 1.42 | 3.24 | 1.78 | 3.17 | 0.145 | 2.79 | 3.52 | 2.64 | 2.42 | 0.382 | 2.82 | 3.22 | 2.76 | 2.48 |
| ACTAGTTGGTCAGCTGAGGCCACACACAATTCGG | 0.674 | 0.964 | 0.862 | 0.728 | 0.0249 | 1.11 | -0.242 | 1 | -0.472 | 1.13 | 1.35 | 0.493 | 1.14 | 0.0642 | 0.0882 | 3.64 | 1.45 | 0.0276 |
| ATCTCTAGGTATAGATAGTTCAGTGAATGCAAAT | -0.0574 | 0.416 | 1.48 | 1.36 | 0.546 | 0.877 | 0.855 | 0.453 | 0.807 | 0.415 | 0.907 | 0.662 | 0.781 | 0.321 | 0.447 | 0.433 | -0.135 | 0.864 |
| CGAACTATGTCATCCAGGACAGTGAATACATTGA | 3.74 | 2.94 | 1.29 | 1.1 | 0.502 | 0.317 | -0.051 | 0.733 | 0.52 | 0.805 | 0.612 | 0.908 | 1.14 | 0.468 | 0.578 | 1.71 | 0.973 | 0.592 |
| CCGAGTAGGTTATGGGGCAATCAGGCAACGGTGA | 3.71 | 3.81 | -0.0155 | -0.785 | 0.948 | 0.118 | -0.0981 | 0.631 | 0.26 | 1.11 | 1.16 | 0.738 | 0.689 | -0.315 | 0.867 | 0.602 | 0.263 | 0.0803 |
| CGTCGAAGGTCAAGGTCAGTGAAAGAGACTCGAA | 2.61 | 4.52 | 0.183 | -0.374 | 2.78 | 4.3 | 0.957 | 4.46 | 1.26 | 5.88 | 5.05 | 6.76 | 7.33 | 2.59 | 6.08 | 3.98 | 2.07 | 1.98 |
| ATCTCTAGGTAACCAAGTTCAGTTAATGCCGAAC | 3.71 | 3.16 | 2.02 | 1.26 | 1.12 | 2.19 | 2.39 | 1.24 | 1.3 | 1.18 | 1.74 | 1.09 | 1.12 | 1.33 | 0.444 | 1.97 | 1.43 | 3.19 |
| CAAGCTAGGTCAAGGTCAAAGTCGGTTTGTGCCA | 4.41 | 5.17 | -0.662 | 0.302 | 3.54 | 5.15 | 1.35 | 5.06 | 1.43 | 5.2 | 4.92 | 6.04 | 6.71 | 2.89 | 5.73 | 4.39 | 3.51 | 4.44 |
| CCGACTGGGGCAAACGTTACCATACTCAGTACGA | 5.15 | 3.9 | -0.175 | -0.646 | 0.256 | -0.42 | -0.33 | -0.168 | -0.437 | 0.494 | 0.0694 | 0.309 | 0.456 | 0.618 | 0.251 | -0.227 | -0.206 | -0.371 |
| CATCCAAGGTCATAGGAGGTCAGTGAAGACAGAT | 3.6 | 4.75 | 3.02 | 2.08 | 5.33 | 6.96 | 4.63 | 6.4 | 3.27 | 5.38 | 5.07 | 7.02 | 7.22 | 3.91 | 7.03 | 5.14 | 3.35 | 5.28 |
| ATCTCTAGGTTAAGTTCAGTGAAAGATCGATAGA | 3.77 | 3.34 | 1.74 | 1.46 | 2.01 | 2.47 | 2.53 | 1.75 | 1.83 | 2.61 | 2.18 | 2.18 | 2.54 | 2.12 | 1.41 | 1.99 | 1.4 | 3.19 |
